This passage reports Potency results from PubChem BioAssay AID1645879 (National Center for Advancing Translational Sciences (NCATS), 2021).

Results filed as inconclusive are left out. Entries that show only a call come without a potency. The source made the active and inactive calls. Calls come from the whole dose curve; as a rule, active = well fitted inhibition curve with a large enough effect; inconclusive = small, poorly fitted or top-dose-only effect; inactive = no such curve, though single readings can be large or run the other way.

This experiment can be described thus: Counterscreen qHTS assay for inhibitors of N-terminal methyltransferase 1 (NTMT1): SPKRIA Counterscreen Assay. Particulars: biochemical qHTS; series mostly up to 99.2 µM. In a few lines:
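Luminescent SAH detection after 30 min room-temperature reaction with 1 uM SPKRIA, following 15 min compound preincubation. Percent inhibition, normalized to control, fitted by 4-parameter Hill equation.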
(In general: Counterscreens check selectivity or assay interference.)
With `CC(=O)Nc1sc2c(c1-c1nc3ccccc3s1)CNC2`, the Potency result was “inactive”.

With `Cc1ccc(-n2ncc3c(NCCO)ncnc32)cc1Cl`, the Potency is 31.6 µM (active).

`Cc1cc2c(s1)c1cnn(Cc3ccc(C)c(F)c3)c(=O)c1n2C`: the Potency result is “inactive”.

For the compound `COc1cc2c(cc1O)CC[C@H]1[C@@H]2CC[C@]2(C)[C@H](O)CC[C@@H]12`, the Potency is 50.1 µM (active).

As to `Nc1nc2c(s1)C(c1ccccc1Cl)CC(=O)N2` (stereo not given), the Potency result was “inactive”.

On to `Cc1cc(C)n2c(Nc3c(C)cccc3C)c(-c3ccsc3)nc2n1`, for which the Potency entry was “inactive”.

Take `CC(C)=CCC/C(C)=C/CC/C(C)=C/CSc1ccccc1C(=O)O`: the Potency result was “inactive”.

As to `NC(=O)C1CCN(c2nc(-c3ccc4c(c3)CCO4)cs2)CC1`, the Potency entry was “inactive”.

On to `O=C(Nc1onc2c1CCCC2)c1ccccc1`, for which the Potency result was “inactive”.

In the case of `CNc1sc(-c2cccc3ccccc23)nc1C#N`, the Potency result is “inactive”.

With `Oc1ccc(Cl)cc1Nc1nc2ccccc2n2cnnc12`, the Potency result was “inactive”.

As to `Cc1ccc(Nc2ncnc3c2cnn3-c2ccccc2)c(C)c1`, the Potency was 7.94 µM (active).

Regarding `Nc1ccc2nc(-c3ccc(O)cc3)sc2c1`, the Potency was 44.7 µM (active).

For `Oc1cccc(Nc2nc(-c3ccccc3)nc3ccccc23)c1`, the Potency was 20 µM (active).

With `NC(=O)C1CCN(c2nc(-c3cccc4ccccc34)cs2)CC1`, the Potency entry is “inactive”.

Turning to `COc1ccc(C(=O)Nc2onc3c2CCCC3)cc1`, the Potency result is “inactive”.

Take `O=C(Nc1noc2ccccc12)c1ccc(F)cc1`: the Potency is 39.8 µM (active).

As to `COc1ccc2[nH]c(S(=O)Cc3ncc(C)c(OC)c3C)nc2n1` (stereo not given), the Potency result was “inactive”.

Take `Cc1cc(C)nc(NC(=S)N2CCN(c3ccccn3)CC2)c1`: the Potency result was “inactive”.

Consider `Cc1nc(C)c(-c2ccc3ncnc(NCc4ncc[nH]4)c3c2)s1`, for which the Potency was 44.7 µM (active).

For the compound `Cc1c(Cl)ccc2sc(N3CCN(C(=O)C4CC4)CC3)nc12`, the Potency entry was “inactive”.

In the case of `O=C(c1ccc(/C=C/c2n[nH]c3ccccc23)cc1)N1CCNCC1`, the Potency entry is “inactive”.

Regarding `COc1ccc(C(=O)Nc2noc3ccccc23)cc1`, the Potency was 39.8 µM (active).

On to `CCc1cc(C(N)=S)ccn1`, for which the Potency result is “inactive”.

As for `O=C(Nc1ccc2c(c1)CCC2)Nc1nnc(-c2ccncc2)s1`, the Potency result was “inactive”.

As for `C[C@]12CCC3=C4CCC(=O)C=C4CC[C@H]3[C@@H]1CC[C@@]2(O)CC#N`, the Potency entry is “inactive”.

As to `Cc1ccc2nc(-c3ccc(O)cc3)c(Nc3ccc(Cl)cc3)n2c1`, the Potency entry is “inactive”.

With `COc1cc2ncnc(Nc3cccc(Cl)c3)c2cc1OC`, the Potency was 22.4 µM (active).

For `O=C(O)c1cccc(-c2noc(-c3ccccc3F)n2)c1`, the Potency result was “inactive”.

With `NC(=O)C1CCN(c2nc(-c3ccccc3Cl)cs2)CC1`, the Potency entry was “inactive”.

Consider `O=C(Nc1nc2c(s1)CCCC2)c1ccccc1F`, for which the Potency was 39.8 µM (active).

On to `C1CCC(C(CC2CCCCN2)C2CCCCC2)CC1` (stereo not given), for which the Potency entry was “inactive”.

As for `Cc1cc2c(s1)c1cnn(Cc3cccc(F)c3)c(=O)c1n2C`, the Potency result was “inactive”.

Regarding `NC(=O)C1CCN(c2nc(-c3ccc(F)cc3)cs2)CC1`, the Potency is 44.7 µM (active).

As to `Oc1ccc(-c2nc(-c3ccc(F)cc3)c(-c3ccncc3)[nH]2)cc1`, the Potency was 44.7 µM (active).
